Source: the supplement of paper PMC11732987, “Enantioselective OTUD7B fragment discovery through chemoproteomics screening and high-throughput optimisation” (Communications Chemistry, 2025)

What was measured:
Experiment in all cases: log2 ratio of Biotin-Ahx-Ub-VS probe labelling (fragment/DMSO); higher = less target engagement (more negative = stronger competition), active = hit call of the paper (q ≤ 0.05, log2 ratio ≤ -1)
Conditions in all cases: compound concentration: 200 uM; treatment time: 3 h
[1] = biological target: USP34 (UniProt Q70CQ2)
Summary of the method: (§1)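 Triplicate samples of HEK293T lysate, 495 µg each, received fragment at 200 µM or vehicle for 3 h, followed by Biotin-Ahx-Ub-VS (0.5 µM final) for 1 h. After NeutrAvidin enrichment of labelled DUBs and LysC/trypsin digestion, peptides were run by diaPASEF LC-MS/MS. The values are average log2 fragment/vehicle ratios from global-median-normalised Spectronaut label-free quantities, tested by unpaired t-test on proteins having ≥2 unique peptides.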

[2] = biological target: T1, USP36 (UniProt Q9P275)
T1 sequence (whole entry): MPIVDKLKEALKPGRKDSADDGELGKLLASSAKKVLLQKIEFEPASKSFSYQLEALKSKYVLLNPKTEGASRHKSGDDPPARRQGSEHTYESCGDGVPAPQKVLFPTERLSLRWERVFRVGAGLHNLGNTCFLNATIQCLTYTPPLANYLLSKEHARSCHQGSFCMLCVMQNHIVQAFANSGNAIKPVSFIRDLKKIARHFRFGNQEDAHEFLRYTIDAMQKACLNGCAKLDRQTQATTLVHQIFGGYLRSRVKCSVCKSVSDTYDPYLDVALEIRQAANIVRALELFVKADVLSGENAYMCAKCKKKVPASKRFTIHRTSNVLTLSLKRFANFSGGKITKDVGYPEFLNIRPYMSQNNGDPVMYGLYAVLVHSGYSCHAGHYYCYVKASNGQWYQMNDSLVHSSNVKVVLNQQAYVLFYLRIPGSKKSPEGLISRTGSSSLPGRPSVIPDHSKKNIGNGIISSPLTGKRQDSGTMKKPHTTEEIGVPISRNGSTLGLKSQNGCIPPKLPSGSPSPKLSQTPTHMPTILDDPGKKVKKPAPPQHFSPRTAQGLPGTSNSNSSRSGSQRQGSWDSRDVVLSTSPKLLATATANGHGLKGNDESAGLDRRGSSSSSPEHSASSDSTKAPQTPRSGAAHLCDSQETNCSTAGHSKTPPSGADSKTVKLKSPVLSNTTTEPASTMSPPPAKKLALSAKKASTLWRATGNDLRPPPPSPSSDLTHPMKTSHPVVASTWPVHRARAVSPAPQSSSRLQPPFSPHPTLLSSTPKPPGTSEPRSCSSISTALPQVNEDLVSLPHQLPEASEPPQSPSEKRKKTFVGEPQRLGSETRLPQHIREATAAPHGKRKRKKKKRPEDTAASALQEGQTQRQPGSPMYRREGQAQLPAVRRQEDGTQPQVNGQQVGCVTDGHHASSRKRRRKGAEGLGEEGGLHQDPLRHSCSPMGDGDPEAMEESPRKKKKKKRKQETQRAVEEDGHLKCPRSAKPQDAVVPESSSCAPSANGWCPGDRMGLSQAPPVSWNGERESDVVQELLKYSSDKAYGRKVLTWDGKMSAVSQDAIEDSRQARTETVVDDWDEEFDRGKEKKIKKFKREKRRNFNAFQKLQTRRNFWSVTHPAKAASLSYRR
Summary of the method: as §1

[3] = biological target: T2, USP38 (UniProt Q8NB14)
T2 sequence (whole entry): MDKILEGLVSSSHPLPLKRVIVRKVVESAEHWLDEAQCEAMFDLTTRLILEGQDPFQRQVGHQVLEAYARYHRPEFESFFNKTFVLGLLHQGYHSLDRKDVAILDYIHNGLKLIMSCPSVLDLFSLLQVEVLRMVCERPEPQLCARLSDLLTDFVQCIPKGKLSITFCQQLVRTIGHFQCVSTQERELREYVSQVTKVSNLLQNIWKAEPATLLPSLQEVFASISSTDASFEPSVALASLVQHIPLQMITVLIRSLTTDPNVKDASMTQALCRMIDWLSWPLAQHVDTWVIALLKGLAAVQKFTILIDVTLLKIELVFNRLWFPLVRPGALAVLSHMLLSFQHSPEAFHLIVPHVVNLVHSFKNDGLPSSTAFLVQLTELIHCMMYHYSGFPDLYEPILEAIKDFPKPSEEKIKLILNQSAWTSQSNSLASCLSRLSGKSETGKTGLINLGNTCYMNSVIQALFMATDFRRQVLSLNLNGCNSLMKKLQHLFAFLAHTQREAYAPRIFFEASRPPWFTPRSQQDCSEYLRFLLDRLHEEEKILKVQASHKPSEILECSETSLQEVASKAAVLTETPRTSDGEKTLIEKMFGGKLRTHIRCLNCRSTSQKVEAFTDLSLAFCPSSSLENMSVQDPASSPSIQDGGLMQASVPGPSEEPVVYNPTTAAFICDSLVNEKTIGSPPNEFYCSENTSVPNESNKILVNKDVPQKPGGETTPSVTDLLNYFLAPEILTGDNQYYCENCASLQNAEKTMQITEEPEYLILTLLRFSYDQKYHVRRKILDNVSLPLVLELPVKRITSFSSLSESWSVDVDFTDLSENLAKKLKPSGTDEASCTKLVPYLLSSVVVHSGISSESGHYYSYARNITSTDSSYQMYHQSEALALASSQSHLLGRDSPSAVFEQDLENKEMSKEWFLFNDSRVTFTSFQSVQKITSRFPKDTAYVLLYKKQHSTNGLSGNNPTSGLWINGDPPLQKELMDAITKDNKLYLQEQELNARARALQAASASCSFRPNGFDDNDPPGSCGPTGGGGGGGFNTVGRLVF
Summary of the method: as §1

[4] = biological target: T3, USP39 (UniProt Q53GS9)
T3 sequence (whole entry): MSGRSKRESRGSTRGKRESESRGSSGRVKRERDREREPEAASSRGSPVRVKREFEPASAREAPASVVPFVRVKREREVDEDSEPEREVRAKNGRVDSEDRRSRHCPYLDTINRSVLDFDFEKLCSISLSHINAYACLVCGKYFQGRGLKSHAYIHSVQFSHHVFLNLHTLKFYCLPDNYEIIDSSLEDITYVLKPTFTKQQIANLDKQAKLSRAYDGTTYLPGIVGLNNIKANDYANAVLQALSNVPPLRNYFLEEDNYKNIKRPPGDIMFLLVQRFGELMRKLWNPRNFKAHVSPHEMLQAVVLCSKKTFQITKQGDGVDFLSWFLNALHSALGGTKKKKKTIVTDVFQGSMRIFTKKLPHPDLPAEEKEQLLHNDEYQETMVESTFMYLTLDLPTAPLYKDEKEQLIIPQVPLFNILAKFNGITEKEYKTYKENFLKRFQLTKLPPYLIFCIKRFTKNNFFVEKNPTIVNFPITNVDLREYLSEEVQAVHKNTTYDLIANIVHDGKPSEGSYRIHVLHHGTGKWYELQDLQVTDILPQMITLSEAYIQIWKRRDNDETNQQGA
Summary of the method: as §1

[5] = biological target: T4, USP4 (UniProt Q13107)
T4 sequence (whole entry): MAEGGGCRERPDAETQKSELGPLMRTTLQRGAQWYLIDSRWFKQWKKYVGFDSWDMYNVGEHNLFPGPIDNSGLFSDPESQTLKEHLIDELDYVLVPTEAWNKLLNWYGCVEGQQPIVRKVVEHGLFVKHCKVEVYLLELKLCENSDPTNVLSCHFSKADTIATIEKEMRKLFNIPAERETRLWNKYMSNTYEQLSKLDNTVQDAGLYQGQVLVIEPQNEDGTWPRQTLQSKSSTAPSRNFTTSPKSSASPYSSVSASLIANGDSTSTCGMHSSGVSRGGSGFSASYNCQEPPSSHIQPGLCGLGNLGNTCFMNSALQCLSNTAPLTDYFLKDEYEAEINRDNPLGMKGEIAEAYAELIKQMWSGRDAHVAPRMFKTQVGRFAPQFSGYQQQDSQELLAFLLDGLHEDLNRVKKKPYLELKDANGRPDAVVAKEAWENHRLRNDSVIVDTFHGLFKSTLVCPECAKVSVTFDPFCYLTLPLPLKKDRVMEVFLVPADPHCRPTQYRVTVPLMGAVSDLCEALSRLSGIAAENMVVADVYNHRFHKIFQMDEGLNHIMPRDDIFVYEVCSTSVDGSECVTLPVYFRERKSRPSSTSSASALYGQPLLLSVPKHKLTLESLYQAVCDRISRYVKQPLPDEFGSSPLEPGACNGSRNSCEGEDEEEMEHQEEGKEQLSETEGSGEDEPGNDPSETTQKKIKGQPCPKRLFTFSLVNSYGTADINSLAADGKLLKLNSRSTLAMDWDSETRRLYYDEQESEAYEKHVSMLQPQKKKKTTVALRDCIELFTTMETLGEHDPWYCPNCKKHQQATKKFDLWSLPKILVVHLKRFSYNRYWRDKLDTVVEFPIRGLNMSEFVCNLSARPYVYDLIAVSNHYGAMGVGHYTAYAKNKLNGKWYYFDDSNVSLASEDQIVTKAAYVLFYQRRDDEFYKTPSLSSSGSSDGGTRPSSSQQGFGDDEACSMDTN
Summary of the method: as §1

Measured: log2 ratio of Biotin-Ahx-Ub-VS probe labelling

Sequence of USP34 (Q70CQ2 whole entry, the tested form may be a part): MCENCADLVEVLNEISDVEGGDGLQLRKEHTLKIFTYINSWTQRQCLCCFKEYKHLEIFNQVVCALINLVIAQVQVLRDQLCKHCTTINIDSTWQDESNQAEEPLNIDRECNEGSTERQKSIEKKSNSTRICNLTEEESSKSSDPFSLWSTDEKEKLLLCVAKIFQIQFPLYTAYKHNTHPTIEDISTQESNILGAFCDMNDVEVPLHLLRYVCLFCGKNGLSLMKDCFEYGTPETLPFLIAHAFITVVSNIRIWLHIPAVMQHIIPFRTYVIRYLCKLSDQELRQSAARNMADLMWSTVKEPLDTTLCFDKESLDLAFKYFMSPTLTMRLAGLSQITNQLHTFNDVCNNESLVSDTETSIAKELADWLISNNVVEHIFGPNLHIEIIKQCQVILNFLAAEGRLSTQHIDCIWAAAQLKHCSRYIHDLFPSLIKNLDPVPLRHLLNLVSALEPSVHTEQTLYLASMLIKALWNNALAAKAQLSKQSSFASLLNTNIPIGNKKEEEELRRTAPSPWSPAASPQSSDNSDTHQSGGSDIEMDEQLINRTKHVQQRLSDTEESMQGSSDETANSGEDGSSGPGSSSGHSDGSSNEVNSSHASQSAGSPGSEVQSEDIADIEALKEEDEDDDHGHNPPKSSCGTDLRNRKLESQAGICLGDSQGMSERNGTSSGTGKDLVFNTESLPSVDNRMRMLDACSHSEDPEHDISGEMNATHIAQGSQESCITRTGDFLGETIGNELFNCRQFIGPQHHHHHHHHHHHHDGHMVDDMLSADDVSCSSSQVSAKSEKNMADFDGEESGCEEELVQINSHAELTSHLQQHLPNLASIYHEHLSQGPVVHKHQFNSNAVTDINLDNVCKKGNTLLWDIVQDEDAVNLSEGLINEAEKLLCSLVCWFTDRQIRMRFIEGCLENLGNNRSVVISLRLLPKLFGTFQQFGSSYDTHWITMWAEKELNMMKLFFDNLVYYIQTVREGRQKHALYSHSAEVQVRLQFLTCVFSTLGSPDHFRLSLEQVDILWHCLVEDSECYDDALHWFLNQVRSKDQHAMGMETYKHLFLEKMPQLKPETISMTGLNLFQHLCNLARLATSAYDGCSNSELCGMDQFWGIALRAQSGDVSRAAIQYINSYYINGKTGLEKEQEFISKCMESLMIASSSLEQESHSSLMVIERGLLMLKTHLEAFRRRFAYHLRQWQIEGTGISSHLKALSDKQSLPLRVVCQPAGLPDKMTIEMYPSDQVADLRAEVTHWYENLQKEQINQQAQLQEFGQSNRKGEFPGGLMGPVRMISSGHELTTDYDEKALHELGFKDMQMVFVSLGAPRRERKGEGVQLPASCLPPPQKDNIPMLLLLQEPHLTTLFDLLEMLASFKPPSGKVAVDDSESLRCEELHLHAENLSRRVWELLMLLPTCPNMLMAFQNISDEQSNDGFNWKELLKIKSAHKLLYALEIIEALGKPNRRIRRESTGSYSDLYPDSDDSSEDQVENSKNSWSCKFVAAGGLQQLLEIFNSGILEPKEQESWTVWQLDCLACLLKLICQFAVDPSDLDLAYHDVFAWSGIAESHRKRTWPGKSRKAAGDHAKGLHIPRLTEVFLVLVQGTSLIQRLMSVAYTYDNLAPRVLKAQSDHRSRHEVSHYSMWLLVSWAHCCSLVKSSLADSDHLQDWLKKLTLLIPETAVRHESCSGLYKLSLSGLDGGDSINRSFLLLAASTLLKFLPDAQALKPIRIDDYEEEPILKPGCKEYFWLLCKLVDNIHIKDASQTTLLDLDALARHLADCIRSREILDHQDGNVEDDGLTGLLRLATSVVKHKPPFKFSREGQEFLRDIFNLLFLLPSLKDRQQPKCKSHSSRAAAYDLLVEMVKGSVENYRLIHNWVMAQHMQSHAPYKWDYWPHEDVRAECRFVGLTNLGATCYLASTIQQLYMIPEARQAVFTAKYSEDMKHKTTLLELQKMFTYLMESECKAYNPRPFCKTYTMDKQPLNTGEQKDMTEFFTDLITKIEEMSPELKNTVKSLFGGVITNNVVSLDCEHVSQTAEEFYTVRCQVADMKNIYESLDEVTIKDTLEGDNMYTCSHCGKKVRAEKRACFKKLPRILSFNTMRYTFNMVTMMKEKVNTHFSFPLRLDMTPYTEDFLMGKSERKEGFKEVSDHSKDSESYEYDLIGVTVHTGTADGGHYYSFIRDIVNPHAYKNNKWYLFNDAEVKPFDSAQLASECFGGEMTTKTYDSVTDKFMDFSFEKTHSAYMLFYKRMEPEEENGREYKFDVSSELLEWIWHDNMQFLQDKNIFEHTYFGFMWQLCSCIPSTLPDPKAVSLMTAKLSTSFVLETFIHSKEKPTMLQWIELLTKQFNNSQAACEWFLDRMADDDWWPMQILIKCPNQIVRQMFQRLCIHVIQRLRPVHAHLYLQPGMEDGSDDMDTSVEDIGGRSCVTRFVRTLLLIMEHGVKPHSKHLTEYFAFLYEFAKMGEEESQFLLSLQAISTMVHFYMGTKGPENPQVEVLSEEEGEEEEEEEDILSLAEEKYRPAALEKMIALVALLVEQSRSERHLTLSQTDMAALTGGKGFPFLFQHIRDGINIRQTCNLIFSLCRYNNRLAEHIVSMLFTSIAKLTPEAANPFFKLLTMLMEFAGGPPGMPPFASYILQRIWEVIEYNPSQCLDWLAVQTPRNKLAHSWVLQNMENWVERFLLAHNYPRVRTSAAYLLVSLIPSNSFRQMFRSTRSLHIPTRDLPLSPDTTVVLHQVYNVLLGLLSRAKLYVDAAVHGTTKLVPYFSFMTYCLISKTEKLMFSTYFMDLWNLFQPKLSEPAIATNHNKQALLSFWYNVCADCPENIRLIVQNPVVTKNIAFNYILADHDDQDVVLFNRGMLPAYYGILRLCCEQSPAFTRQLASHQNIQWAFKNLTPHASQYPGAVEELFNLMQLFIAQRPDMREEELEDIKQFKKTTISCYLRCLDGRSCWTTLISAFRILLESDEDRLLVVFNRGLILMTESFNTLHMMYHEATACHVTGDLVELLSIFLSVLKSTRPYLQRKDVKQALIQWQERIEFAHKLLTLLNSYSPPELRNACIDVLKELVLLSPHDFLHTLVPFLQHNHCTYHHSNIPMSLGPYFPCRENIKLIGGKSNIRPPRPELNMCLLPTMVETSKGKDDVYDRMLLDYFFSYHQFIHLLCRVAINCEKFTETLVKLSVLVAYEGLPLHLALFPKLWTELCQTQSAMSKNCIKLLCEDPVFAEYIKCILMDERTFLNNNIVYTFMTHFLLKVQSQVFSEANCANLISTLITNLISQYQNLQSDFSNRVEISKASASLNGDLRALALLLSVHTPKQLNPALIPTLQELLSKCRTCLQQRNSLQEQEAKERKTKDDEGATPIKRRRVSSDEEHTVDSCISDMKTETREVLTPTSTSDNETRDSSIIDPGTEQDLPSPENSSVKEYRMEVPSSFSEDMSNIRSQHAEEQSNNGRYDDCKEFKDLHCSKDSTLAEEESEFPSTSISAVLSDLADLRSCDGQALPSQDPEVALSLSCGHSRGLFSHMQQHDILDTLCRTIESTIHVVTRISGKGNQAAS

CCC(NC(=O)CCl)c1ccc(Cl)cc1 (stereo not given)
inactive: [1] -0.142 | [2] -0.231 | [3] 0.0692 | [4] 0.0269 | [5] 0.0111
